This is a sample that favours compounds with a hit; in the whole collection about 2.4% have one here.
CHT allo act: allosteric activators of human choline transporter CHT. Q9GZV3. CHT-expressing cells, membrane potential dye, choline EC20; hits give high values; LV-AA mutant CHT in HEK293 cells. B-score at 10 µM. actives 0.49% (n = 310,000);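 active = initial fluorescence not abnormally high and integrated response B-score, plate-corrected, over 3 SD above library mean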
CHT inh: inhibitors of human choline transporter CHT. Q9GZV3. CHT-expressing cells, membrane potential dye, choline response; hits give low values. B-score at 10 µM. actives 0.86% (n = 310,000). AID 488975;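 active = B-score over 3 SD under the library average, and starting fluorescence ratio not unusually high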;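 also: choline stimulus applied at its EC90 after an EC20 pre-addition; B-score computed on integrated fluorescence ratio after choline addition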
ANO1 block: mouse TMEM16A channel inhibition, primary screen | Q8BHY3 | HEK293 TMEM16A/YFP iodide influx fluorescence, ionomycin | normalized B-score (activity score, 25-100; higher = stronger inhibition) at 10 µM | actives 1.2% (n = 310,000) | AID 588511;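 active = ratio plate-corrected score three or more library SD toward inhibition, starting fluorescence score within five deviations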;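 also: score derived from kinetic fluorescence span divided by baseline fluorescence per well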
Target sequence (Q8BHY3 whole entry, looked up): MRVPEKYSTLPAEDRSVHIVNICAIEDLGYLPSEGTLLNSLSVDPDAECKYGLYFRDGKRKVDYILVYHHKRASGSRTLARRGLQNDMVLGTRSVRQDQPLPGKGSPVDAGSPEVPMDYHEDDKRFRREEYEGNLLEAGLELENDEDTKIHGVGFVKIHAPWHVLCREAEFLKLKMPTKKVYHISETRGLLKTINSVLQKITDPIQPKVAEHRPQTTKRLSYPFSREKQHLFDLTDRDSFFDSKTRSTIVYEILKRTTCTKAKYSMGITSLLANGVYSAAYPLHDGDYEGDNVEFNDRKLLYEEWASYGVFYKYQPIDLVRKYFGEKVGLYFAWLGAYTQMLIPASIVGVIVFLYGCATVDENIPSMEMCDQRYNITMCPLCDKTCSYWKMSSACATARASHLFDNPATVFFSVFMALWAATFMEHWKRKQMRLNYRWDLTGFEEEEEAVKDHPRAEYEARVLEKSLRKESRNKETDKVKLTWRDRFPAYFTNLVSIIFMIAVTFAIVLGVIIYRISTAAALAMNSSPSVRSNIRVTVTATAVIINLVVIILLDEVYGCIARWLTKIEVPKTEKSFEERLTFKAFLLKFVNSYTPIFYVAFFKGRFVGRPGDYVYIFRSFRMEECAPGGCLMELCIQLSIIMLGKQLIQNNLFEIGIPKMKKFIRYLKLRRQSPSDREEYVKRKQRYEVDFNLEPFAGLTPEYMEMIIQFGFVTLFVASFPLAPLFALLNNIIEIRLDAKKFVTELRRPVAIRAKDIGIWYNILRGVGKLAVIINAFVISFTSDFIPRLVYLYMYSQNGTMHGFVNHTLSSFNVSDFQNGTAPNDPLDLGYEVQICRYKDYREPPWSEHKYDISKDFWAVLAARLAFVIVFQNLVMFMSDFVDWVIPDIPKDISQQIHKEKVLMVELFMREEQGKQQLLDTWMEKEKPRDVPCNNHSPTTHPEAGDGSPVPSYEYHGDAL
ANO1 activ: activators or potentiators of mouse TMEM16A chloride channel | actives 0.3% (n = 340,000) | Q8BHY3 | B-score at 10 µM | HEK293 TMEM16A/YFP-H148Q/I152L, iodide quench fluorescence; hits give low values;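 active = fluorescence-ratio B-score plate-corrected deviation score at least 3 library SD below zero, with starting fluorescence score within 5 deviations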;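 also: channel opened by trigger with iodide after compound preincubation; score built on the fluorescence ratio of max minus min over baseline; more negative score means more quench and so TMEM16A activation or potentiation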
CHT act confirm: confirmation of human choline transporter (CHT) activators | shares compounds with CHT allo act | actives 91% (n = 2,500) | CHT-expressing cells, membrane potential dye fluorescence (FDSS); % of choline EC20–EC90 response window; HEK293 expressing CHT LV-AA mutant; choline added at its EC20 | activation, % at 10 µM;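 active = primary screen active, with duplicate mean activation above negative control mean plus 3 SD, cut at about 11% in these data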
HEK293 MP dye: counter-screen for CHT activators: effect in parental HEK293 cells; ratio readout change at 10 µM, hits read low; shares compounds with CHT allo act; membrane potential dye fluorescence (FDSS); measured after EC20 choline addition; AID 623908; actives 62% (n = 2,500);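 active = duplicate-averaged ratio beyond 3 SD from buffer wells, up or down, though filed actives are nearly all decreases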
Starred values were filed as active, the others as inactive; i = inactive; nt = no result given.

SMILES	CHT allo act	CHT inh	ANO1 block	ANO1 activ	CHT act confirm	HEK293 MP dye
Cc1sc2nc(CN3CCCC3)nc(NCc3ccncc3)c2c1C	6.3*	i	i	i	32*	-34*
CCCNC(=O)c1ccccc1NC(=O)CN(c1ccccc1OCC)S(C)(=O)=O	i	i	i	i	nt	nt
O=C1CN(C(=O)CSc2nc3ccccc3c(=O)n2CCCN2CCOCC2)c2ccccc2N1	i	i	i	i	nt	nt
CC12CCC(C(=O)NNc3ccccc3)(OC1=O)C2(C)C (configuration not stated)	i	i	i	i	nt	nt
Cc1ccc(C(=O)c2cc([N+](=O)[O-])ccc2N2CC(C)OC(C)C2)cc1 (configuration not stated)	i	i	i	i	nt	nt
CCOCCCNC(=S)Nc1ccc2nc(N3CCCC3)cc(C)c2c1	i	i	i	i	32*	-52*
Cc1c2ccccc2cc(Cc2ccccc2)[n+]1C	6.7*	i	i	i	68*	-76*
Cc1ccc(-n2c(=O)c3c4c(sc3n(Cc3cc(=O)n5ccccc5n3)c2=O)CCC4)cc1C	i	i	i	i	nt	nt
CCC1=Nc2ccc(Br)cc2C(c2ccccc2)N1CC(=O)OC (configuration not stated)	11*	i	i	i	14*	i
O=C(CCn1c(=O)c2ccccc2n(Cc2ccccc2)c1=O)NC1CCN(Cc2ccccc2)CC1	i	i	i	i	nt	nt
Cc1ccc(S(=O)(=O)Nc2ccccc2C(N)=O)cc1	i	i	i	i	nt	nt
Cc1cc(N2CCN(C)CC2)nc(N2CCOCC2)n1	8.4*	i	i	i	45*	-91*
CCOC(=O)c1cc(-c2ccccc2C)nn1CC1CC(c2cccnc2)=NO1 (configuration not stated)	nt	nt	nt	i	nt	nt
COc1ccc(C(=O)C[n+]2cc(Br)cc3ccccc32)cc1[N+](=O)[O-]	i	i	i	i	31*	-38*
COc1ccccc1NS(=O)(=O)c1ccc(-c2cnc(C3CC3)o2)cc1	i	i	i	i	24*	i
C/C(=N/NC(=O)CSc1nc2ccccc2s1)c1ccncc1	i	i	i	i	nt	nt
N#Cc1c(NCCN)nc(-c2ccco2)c2c1CCCC2	i	i	i	i	39*	-73*
CCCc1cc(=O)[nH]c(SCC(=O)NCCN2C(=O)CSC2=O)n1	nt	nt	nt	i	nt	nt
Cc1cc(C(=O)Nc2ccc3c(c2)CCC3)ccc1[N+](=O)[O-]	i	i	i	i	nt	nt
CC(C)C(NC(=O)c1ccco1)C(=O)OCC(=O)NCCc1ccccc1 (configuration not stated)	nt	nt	nt	i	nt	nt
CCOC(=O)CSc1nnc2n1C(C)(C)Cc1ccccc1-2	i	i	i	i	nt	nt
O=C(Nc1ccc2c(c1)OCCO2)NC1CCCCC1	i	i	i	i	nt	nt
CSCCC(NC(=O)c1ccccc1Cl)C(=O)Nc1ccncc1 (configuration not stated)	nt	nt	nt	i	nt	nt
Cc1n(Cc2ccccc2)c2cc([N+](=O)[O-])ccc2[n+]1Cc1ccccc1	8.3*	i	i	i	72*	-58*
O=C(COc1ccc(S(=O)(=O)NC2CCCCC2)cc1)NCCC1=CCCCC1	i	i	i	i	nt	nt
SMILES	CHT allo act	CHT inh	ANO1 block	ANO1 activ	CHT act confirm	HEK293 MP dye
O=C(CSc1nnc(CNC(=O)c2c(F)cccc2Cl)o1)NC1CCCCC1	i	i	i	i	nt	nt
COc1ccc(NC(=O)C2CCN(S(=O)(=O)c3c(C)noc3C)CC2)cc1OC	i	i	i	i	nt	nt
COc1ccc(NC(=O)CSc2nnc(Cc3ccc(C)cc3)c(=O)n2N)cc1	i	i	i	i	nt	nt
CCOC(=O)c1c(NC(=O)c2cc(CC(C)C)on2)sc(C(C)=O)c1C	i	i	i	i	nt	nt
Cc1ccc(-c2c[n+](Cc3cccc(Cl)c3)c3n2CCC3)cc1	8*	i	i	i	56*	-40*
COc1ccc(F)cc1C(=O)C1CCCN(Cc2cccn2-c2ccccn2)C1 (configuration not stated)	16*	i	i	i	58*	i
COc1ccc(-c2cn3cccnc3n2)cc1F	i	i	i	i	15*	-33*
O=C(CCC1CCCCC1)NCCN1C2=NC[C@@H](Cc3ccccc3)N2C[C@H]1Cc1ccc(O)cc1	13*	i	i	i	37*	i
CCc1ccc2oc(-c3ccc(OC)cc3)cc(=Nc3cccc(C(=O)O)c3)c2c1	i	i	i	i	nt	nt
CCOC(=O)N1CCN(c2ncnc3scc(-c4ccccc4)c23)CC1	9.7*	i	i	i	15*	i
CN(C)CCC1CCN(c2cc(C#N)c(C#N)cc2[N+](=O)[O-])CC1	7.2*	i	i	i	58*	-64*
Cc1cc2oc(C(=O)Nc3ccc(S(=O)(=O)Nc4onc(C)c4C)cc3)cc(=O)c2cc1Cl	i	i	i	i	37*	-35*
O=C(Cn1c2c(c(=O)n3ncnc13)CCC2)N/N=C/c1ccc(Cl)cc1	i	i	i	i	nt	nt
COc1cc(Nc2c3c(nc4ccccc24)CCC3)cc(OC)c1OC	i	i	i	i	36*	-36*
CC(=O)N(CCC(c1ccco1)C(C)C)Cc1ccc(Cl)cc1 (configuration not stated)	7.4*	i	i	i	26*	i
CCN1CCS/C1=C/C=C/C1=[N+](CC)CCS1	6.9*	i	i	i	45*	-31*
CC[n+]1c(/C=C/c2cc([N+](=O)[O-])ccc2O)ccc2ccccc21	i	i	i	i	17*	-52*
CNC(=S)Nc1cc(S(=O)(=O)Nc2cc(Cl)ccc2Cl)ccc1N1CCCC1	i	i	i	i	14*	i
COc1ccc(C(C(=O)NCC2CCCO2)N(C(=O)Cn2nnc3ccccc32)c2ccc(NC(C)=O)cc2)cc1 (configuration not stated)	i	i	i	i	nt	nt
COc1ccc(CSc2ccc(-c3nc4ccccn4c3NCc3ccccc3)cc2OC)cc1	8.9*	i	i	i	31*	i
Cc1sc2cc(-c3cccc([N+](=O)[O-])c3)c(-c3cccc([N+](=O)[O-])c3)c[n+]2c1C	8.4*	i	i	i	56*	-88*
CN=C(C)c1c(O)c2ccccc2oc1=O	i	i	i	i	nt	nt
CC(C)CC(C)N1CCC(n2nccc2NC(=O)CCc2ccccc2)CC1 (configuration not stated)	i	i	i	i	32*	i
COc1ccccc1NS(=O)(=O)c1cc(N/C(=N\S(=O)(=O)c2ccccc2)c2ccc(F)cc2)ccc1Cl	i	i	i	i	nt	nt
CC[C@@]12C(=O)N(c3cccc(F)c3)C(=O)N1[C@H](c1ccc(OC)cc1)[C@@H]1C(=O)N(C(C)(C)C)C(=O)[C@@H]12	i	i	i	i	nt	nt
COc1ccc(-n2c(-c3ccc(Cl)cc3)c[n+]3c2CCc2ccccc2-3)cc1	8.2*	i	i	i	86*	-29*
